# Activity calls are given as the source filed them. How the calls were made is not given here.
# What was measured:
# [1] = kinase inhibitors against Plasmodium liver-stage infection, cell-based, known kinase inhibitor set, luminescence, hepatoma host viability (AID 624392); conditions: Plasmodium liver stage in hepatoma cells, luciferase luminescence, concentration not given here; liver cell % of control: measured here: host liver cell viability; parasite % of control: stronger effect = lower value;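 further: infected cells incubated roughly two days before readout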
# [2] = modulators of glucocorticoid suppression of NF-kB, cell-based, luciferase, IL-1B stimulus, dexamethasone (AID 624486); conditions: NF-kB luciferase reporter, IL-1B + dexamethasone, luminescence; percent of negative control (+Dex): actives lie on both sides, concentration not given here; z-score: measured here: IL-1B alone, no Dex;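 on percent of negative control (+Dex): 100% = mean signal of vehicle control wells on the plate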
# [3] = target: Cellular tumor antigen p53 (Homo sapiens) (UniProt P04637); assay: kinase inhibitors altering GFP-p53 stability in HPV16-positive cells, imaging, known kinase inhibitor set, EGFP/DsRed ratio (AID 1053116); conditions: stronger effect = higher value; EGFP object count: measured here: GFP-p53 positive objects count;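 further: cells exposed to compounds for 24 h at 37 °C before reading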
# Sequence of Cellular tumor antigen p53 (Homo sapiens) (P04637 whole entry, looked up): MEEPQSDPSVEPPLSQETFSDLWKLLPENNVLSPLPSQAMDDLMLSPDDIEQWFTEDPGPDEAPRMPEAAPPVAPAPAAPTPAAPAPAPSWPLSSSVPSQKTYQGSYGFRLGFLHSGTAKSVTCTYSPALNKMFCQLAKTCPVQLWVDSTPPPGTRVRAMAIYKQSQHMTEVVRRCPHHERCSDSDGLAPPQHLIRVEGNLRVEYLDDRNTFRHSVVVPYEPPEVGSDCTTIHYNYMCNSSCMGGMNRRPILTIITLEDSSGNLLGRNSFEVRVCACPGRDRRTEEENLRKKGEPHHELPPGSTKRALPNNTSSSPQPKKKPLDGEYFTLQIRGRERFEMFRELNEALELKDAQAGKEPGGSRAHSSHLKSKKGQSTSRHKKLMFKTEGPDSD
# [4] = IRF3 reporter activation in THP-1 macrophages, cell-based, PMA-stimulated THP-1, luminescence (AID 1053176); conditions: PMA-differentiated THP-1, IRF3 reporter luminescence; stronger effect = higher value
Structure (SMILES),liver cell % of control [1] [%],parasite % of control [1],percent of negative control (+Dex) [2],z-score [2],EGFP object count [3],EGFP/DsRed ratio [3],fraction signal [4]
CON=C1NC(=O)C(=Cc2ccc3ncccc3c2)S1,89.4,71.6% (inactive),113% (inactive),2.23,3.5,0.0939 (inactive),-0.005 (inactive)
Cn1cc(C2=C(c3cccc(Br)c3)C(=O)NC2=O)c2ccccc21,153,39.5% (inactive),110% (inactive),-0.515,3.5,0.13 (inactive),0.0055 (inactive)
Nc1c(C(=O)c2ccccc2)cnn1-c1ccc(F)cc1,97.1,76.7% (inactive),152% (active),5.57,5,0.17 (inactive),-0.0025 (inactive)
CCOc1ccccc1CCN=C1NC(=O)C(=Cc2ccc3ncccc3c2)S1,106,66% (inactive),90% (inactive),-0.335,11.5,0.141 (inactive),0.031 (inactive)
Cn1cc(C2=C(c3ccccc3[N+](=O)[O-])C(=O)NC2=O)c2ccccc21,80.1,121% (inactive),147% (active),-1.21,19,0.315 (inactive),0.0035 (inactive)
Fc1ccc(-c2c(-c3ccncc3)n(CCN3CCOCC3)c3cccnc23)cc1,113,63.8% (inactive),91.5% (inactive),0.395,1.5,0.18 (inactive),-0.0075 (inactive)
N#Cc1cccc(C(=O)c2cnn(-c3ccc(F)cc3)c2N)c1,102,61.7% (inactive),114% (inactive),2.75,4.5,0.122 (inactive),0.01 (inactive)
Cn1cc(C2=C(c3cn(CCCN=C(N)N)c4ccccc34)C(=O)NC2=O)c2ccccc21,110,44.7% (inactive),101% (inactive),0.295,7.5,0.202 (inactive),-0.005 (inactive)
Cn1cc(C2=C(c3ccccc3)C(=O)NC2=O)c2ccccc21,104,41% (inactive),96% (inactive),-0.33,9.5,0.26 (inactive),-0.001 (inactive)
CC(=O)Nc1ccc2c(c1)c(C1=C(c3cn(C)c4ccccc34)C(=O)NC1=O)cn2C,87.4,47.8% (inactive),97.5% (inactive),-1.79,35.5,0.557 (inactive),-0.0135 (inactive)
COc1cc[nH]c1C=C1C(=O)Nc2ccc(F)c(C#CC(O)C(N)C(C)O)c21 (configuration not stated),76.5,46.6% (inactive),135% (inactive),0.23,250,1.32 (inactive),0.0035 (inactive)
Cn1c(=O)c(Oc2ccc(F)cc2F)cc2cnc(NCC(C)(C)O)nc21,102,62.1% (inactive),101% (inactive),-0.01,4,0.146 (inactive),-0.001 (inactive)
Cn1c(=O)c(Oc2ccc(F)cc2F)cc2cnc(NC3CCOC3)nc21 (configuration not stated),96.2,51.2% (inactive),104% (inactive),0.575,4.5,0.257 (inactive),-0.001 (inactive)
Cn1cc(C2=C(c3cn(C)c4cc(Cl)ccc34)C(=O)NC2=O)c2ccccc21,82.6,48.4% (inactive),126% (active),-0.405,31,0.0945 (inactive),-0.009 (inactive)
Cn1c(=O)c(Cc2ccc(F)cc2F)cc2cnc(NC3CCOCC3)nc21,103,54.9% (inactive),98.5% (inactive),0.48,3,0.139 (inactive),-0.0055 (inactive)
Cn1cc(C2=C(Oc3ccccc3)C(=O)NC2=O)c2ccccc21,109,43% (inactive),102% (inactive),0.18,41,0.339 (inactive),-0.0005 (inactive)
COc1ccc2c(c1)C(c1ccccc1Cl)=Nc1c(n[nH]c1C)N2,81.2,28.8% (inactive),92% (inactive),-0.45,3,0.0722 (inactive),0.0035 (inactive)
O=C1NC(=NCc2ccccn2)SC1=Cc1ccc2ncccc2c1,105,37.5% (inactive),94% (inactive),0.165,6.5,0.264 (inactive),0.01 (inactive)
Cn1cc(C2=C(c3cccc(OCC(O)CO)c3)C(=O)NC2=O)c2cc(F)ccc21 (configuration not stated),125,31.6% (inactive),97% (inactive),0.67,8,0.21 (inactive),-0.0075 (inactive)
O=C1NC(=NCCc2ccc(Cl)cc2)SC1=Cc1ccc2ncccc2c1,108,53.8% (inactive),95% (inactive),0.425,6.5,0.259 (inactive),-0.0075 (inactive)
O=C1NC(=NCCc2cccc(F)c2)SC1=Cc1ccc2ncccc2c1,113,54% (inactive),85.5% (inactive),-0.65,5.5,0.176 (inactive),-0.018 (inactive)

Structure (SMILES),liver cell % of control [1] [%],parasite % of control [1],percent of negative control (+Dex) [2],z-score [2],EGFP object count [3],EGFP/DsRed ratio [3],fraction signal [4]
Cn1c(=O)c(Oc2ccccc2)cc2cnc(NC3CCOCC3)nc21,106,60.6% (inactive),105% (inactive),1.03,3.5,0.0479 (inactive),-0.005 (inactive)
O=C1NC(=NC2CC2c2ccccc2)SC1=Cc1ccc2ncccc2c1 (configuration not stated),193,10.6% (inactive),64% (active),-4.3,3,0.221 (inactive),-0.0115 (inactive)
O=[N+]([O-])c1ccc2c(c1)C(c1ccccc1Cl)=Nc1cn[nH]c1N2,101,21.4% (inactive),109% (inactive),-0.52,12,0.495 (inactive),-0.005 (inactive)
COc1ccccc1CCN=C1NC(=O)C(=Cc2ccc3ncccc3c2)S1,109,68.7% (inactive),90.5% (inactive),-0.58,5,0.0846 (inactive),0.39 (active)
CSc1c(C2=C(c3cn(C)c4ccccc34)C(=O)NC2=O)c2ccccc2n1C,96.3,78.1% (inactive),110% (inactive),0.45,21,0.217 (inactive),0.0015 (inactive)
Cn1cc(C2=C(c3cn(C)c4c([N+](=O)[O-])cccc34)C(=O)NC2=O)c2ccccc21,78.7,22.7% (inactive),102% (inactive),-0.03,18.5,0.137 (inactive),-0.005 (inactive)
Cn1c(=O)c(Sc2ccccc2F)cc2cnc(NC3CCOCC3)nc21,103,68.5% (inactive),107% (inactive),0.685,2,0.0407 (inactive),-0.0075 (inactive)
O=C1NC(=NCc2cccs2)OC1=Cc1ccc2ncccc2c1,113,64.9% (inactive),55% (active),-4.77,3.5,0.0818 (inactive),-0.0135 (inactive)
COc1ccccc1C(=O)c1cnc(NC2CCN(S(C)(=O)=O)CC2)nc1N,100,96.6% (inactive),85% (inactive),-1.16,5,0.0796 (inactive),0.0015 (inactive)
COc1cccc(F)c1C(=O)c1cnc(NC2CCN(S(C)(=O)=O)CC2)nc1N,93.1,512% (inactive),116% (inactive),2.08,3.5,0.124 (inactive),-0.018 (inactive)
CNCCCn1cc(C2=C(c3cn(C)c4ccccc34)C(=O)NC2=O)c2ccccc21,82,60.5% (inactive),102% (inactive),0.035,2.5,0.00316 (inactive),-0.0095 (inactive)
OCCn1c(-c2ccncc2)c(-c2ccc(F)cc2)c2ncccc21,114,46% (inactive),99.5% (inactive),0.305,5.5,0.119 (inactive),-0.0135 (inactive)
Cn1c(=O)c(Oc2cccc(F)c2)cc2cnc(NC3CCOCC3)nc21,112,65.8% (inactive),101% (inactive),0.78,4,0.127 (inactive),0.0015 (inactive)
COc1cc[nH]c1C=C1C(=O)Nc2ccc(F)c(C#CC3(O)CCOCC3)c21,128,1.61% (active),122% (inactive),-1.81,6,0.109 (inactive),-0.0095 (inactive)
Cn1cc(C2=C(c3c4n(c5ccccc35)CC(CN)C4)C(=O)NC2=O)c2ccccc21 (configuration not stated),97.6,48.9% (inactive),100% (inactive),-0.23,6.5,0.00726 (inactive),-0.005 (inactive)
Fc1ccc(-c2c(-c3ccncc3)[nH]c3nccnc23)cc1,183,30.2% (inactive),110% (inactive),-0.915,4,0.101 (inactive),-0.02 (inactive)
O=C1NC(=NCCc2ccccc2Cl)SC1=Cc1ccc2ncccc2c1,121,44.8% (inactive),90% (inactive),0,4.5,0.105 (inactive),-0.003 (inactive)
COc1cc[nH]c1C=C1C(=O)Nc2ccccc21,116,24.2% (inactive),148% (active),6.7,6,0.263 (inactive),-0.02 (inactive)
Cn1c(=O)c(Oc2ccc(F)cc2F)cc2cnc(NCCS(C)(=O)=O)nc21,117,60.7% (inactive),101% (inactive),0.95,1,0.00515 (inactive),0.0015 (inactive)
Cn1cc(C2=C(c3ccccc3C(F)(F)F)C(=O)NC2=O)c2ccccc21,149,31% (inactive),114% (inactive),0.1,32.5,0.646 (inactive),0.01 (inactive)
